Screening data: PubChem BioAssay, National Center for Advancing Translational Sciences (NCATS)
Giardia FBPA inh: Giardia lamblia aldolase inhibition | A8B2U2 | purified Giardia FBPA | 290,000 tested, 0.71% active | Potency, µM (titrated, usually from 59.6 µM), without a hit: top-dose activity, negative = inhibition, most hits filed as inhibitors; note: potency is the fitted concentration of half-maximal effect; % is set by controls: 0 for no effect and ±100 for the full control effect; nearly all actives have a fitted effect of over 55% in size
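Giardia FBPA (40 nM reagent) was preincubated 10 min at RT with compound (up to 57.5 uM final), then substrate plus GAPDH/TPI/NAD/arsenate coupling system with diaphorase/resazurin was added; resorufin fluorescence (525/598 nm) was read after 20 min.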
Cycloheximide cs: counter-screen for Shiga toxin inhibitors: cycloheximide protein synthesis inhibition; cell reporter, cycloheximide protein synthesis inhibition counterscreen; max response, %; 300,000 tested, 12% active; in the data active = max response mostly above about 13%, no sharp cut-off; inactive = mostly below about 14%; note: read at 38.3 µM for the half of the compounds with a filed dose; 0% is about no effect
Tb PYK inh: T. brucei pyruvate kinase inhibition; TbPYK enzyme, Kinase-Glo Plus ATP luminescence, 45 min; Potency, µM (highest dose often 76.8 µM), inactives show top-dose activity, negative = inhibition, actives largely listed as inhibitors; 410,000 tested, 0.12% active; note: potency is the fitted concentration of half-maximal effect; % is set by controls: 0 for no effect and ±100 for the full control effect; nearly all actives have a fitted effect of over 50% in size
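Enzyme and substrate buffer are dispensed first and compound is pin-transferred. ADP at 130 uM final then starts the reaction, which runs 45 min at room temperature. Detection reagent is added for 10 min before luminescence is imaged.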
Shiga toxin inh: inhibitors of Shiga toxin in Vero cells | Vero cells, Shiga toxin protein synthesis inhibition reporter | 290,000 tested, 9.2% active | inhibition, % at 38.7 µM | AID 2315; in the data active = inhibition mostly above about 28%, no sharp cut-off; inactive = mostly below about 43%; note: 0% is about no effect
LmPK inh: blocks Leishmania mexicana pyruvate kinase activity. Q27686. purified LmPK, Kinase-Glo ATP luminescence, 1 h. Potency, µM (series often up to 57.5 µM), inactives show top-dose activity change, negative = inhibition, hits mostly inhibitors. 290,000 tested, 0.37% active. AID 1721; note: potency is the fitted concentration of half-maximal effect; % is set by controls: 0 for no effect and ±100 for the full control effect
Target sequence (Q27686 whole entry, looked up): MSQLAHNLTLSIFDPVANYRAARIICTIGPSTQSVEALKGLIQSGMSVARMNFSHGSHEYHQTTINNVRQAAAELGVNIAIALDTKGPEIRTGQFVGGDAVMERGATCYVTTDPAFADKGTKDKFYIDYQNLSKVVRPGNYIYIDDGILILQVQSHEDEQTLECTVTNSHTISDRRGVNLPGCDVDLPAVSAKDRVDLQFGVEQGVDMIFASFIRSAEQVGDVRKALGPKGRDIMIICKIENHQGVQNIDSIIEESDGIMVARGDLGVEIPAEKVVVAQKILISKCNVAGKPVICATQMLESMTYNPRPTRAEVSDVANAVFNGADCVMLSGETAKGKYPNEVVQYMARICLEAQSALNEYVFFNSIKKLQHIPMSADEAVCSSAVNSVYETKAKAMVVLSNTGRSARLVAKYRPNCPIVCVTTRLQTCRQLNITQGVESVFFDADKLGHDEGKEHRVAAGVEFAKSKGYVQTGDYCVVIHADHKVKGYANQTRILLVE
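0.1 nM LmPK, 0.5 mM PEP, 0.1 mM ADP; 50 mM imidazole pH 7.2, 7 mM MgCl2, 50 mM KCl; 1 h RT. Kinase-Glo luminescence readout, normalized to no-enzyme (full inhibition) and uninhibited wells.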
Sm TGR inh: blocks Schistosoma mansoni thioredoxin glutathione reductase; Q962Y6; purified TGR, DTNB reduction, TNB absorbance 405 nm; Potency, µM (titrated, usually from 114 µM), inactives show at the top dose activity change, negative = inhibition, hits mostly inhibitors; 360,000 tested, 3% active; AID 485364; note: potency is the fitted concentration of half-maximal effect; % is set by controls: 0 for no effect and ±100 for the full control effect; nearly all actives have a fitted effect of over 60% in size
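Kinetic colorimetric format: TGR-catalysed, NADPH-driven DTNB reduction monitored via TNB absorbance. Enzyme dispensed at 20 nM; compound exposure 15 min at room temperature before reaction start.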
The depositor's hits bear a star; ? = inconclusive; / = not tested or not shown; + = active, no number; ! = repeats disagree; [ ] = remark or other dose. The sample as a whole holds a higher share of hits than the screen did. Unless noted, calls come from the whole dose curve; as a rule, active = well fitted curve in the direction sought with a large enough effect; inconclusive = small, poorly fitted or top-dose-only effect, or another doubt; inactive = no such curve, though single readings can be large; an effect the other way counts as inactive or inconclusive.

SMILES	Giardia FBPA inh	Cycloheximide cs	Tb PYK inh	Shiga toxin inh	LmPK inh	Sm TGR inh
CCC(C(=O)N1CCN(c2ccccc2F)CC1)n1nc(C)c2sc3ccccc3c2c1=O (stereo not drawn)	/	/	-3%	/	/	-2%
COCCCNC(=S)N/N=C/c1ccccc1O	13%	44*	-8%	52*	-3%	-15%
Nc1ccccc1C(=O)OCC(=O)c1ccc2c(c1)OCCO2	14%	31*	-19%	74*	14µM*	28%
COc1cccc(NC(=O)Nc2ccccc2Br)c1	13%	53*	0%	74*	?	35%
CCCNC(=O)C/C(C)=N/NC(=O)C(=O)Nc1ccccn1	-1%	26*	3%	29	0%	?
C=CCSc1nc(N)c2c3c(sc2n1)CN(C)CC3	-27%	21*	5%	12	0%	53%
CC(C)(C)C(=O)Cn1ncc(N2CCOCC2)c(Cl)c1=O	8%	17*	3%	32*	-6%	-10%
COc1ccc(CCC(=O)N/N=C/c2ccc3c(c2)OCO3)cc1	/	/	-2%	/	/	/
Cc1c(-c2nc(-c3ccc(C(C)(C)C)cc3)no2)n(C)oc1=O	-2%	60*	-2%	161*	-1%	-7%
Oc1cc2c(cc1C(c1ccc(Cl)c(Cl)c1)N1CCCC1)OCO2 (stereo not drawn)	?	7	?	-12	4%	0.5µM*
Cc1ccc(NC(=O)c2ccc(C)c(S(=O)(=O)N3CCOCC3)c2)nc1	/	/	6%	/	/	0%
CC(C)Oc1ccc(CCN=C(N)N=C(N)N)cc1Cl	4%	29*	11%	51*	1%	13%
Cc1c(Cl)cnn1CC(=O)NC1C(=O)N2C(C(=O)O)=C(CSc3nnnn3C)CSC12 (stereo not drawn)	?	2	-14%	-6	4%	16µM*
CCn1c(CN2CCOCC2)nc2cc(NC(=O)c3ccc([N+](=O)[O-])cc3)ccc21	/	/	2%	/	/	-2%
CCNC(=S)NNC(=O)c1cc(-c2ccc(OCC)cc2)nc2ccccc12	-15%	-12	-17%	-26	-17%	9%
COc1cccc(CNC(=O)CSc2nc3ccc(C)cc3[nH]2)c1	-4%	17*	3%	33	4%	6%
CCCn1c(/C=N/Nc2nc3ccccc3[nH]2)nc2ccccc21	21%	49*	-16%	46*	1%	-1%
CC(C)(C)NC(=O)[C@@H]1CC[C@@H]2[C@@H]3CC[C@@H]4NC(=O)C=C[C@@]4(C)[C@H]3CC[C@]21C	5%[21.7 µM]	/	2%[33.2 µM]	/	/	/
CN(C)C(=O)CN1C(=O)c2cccc3cccc1c23	3%	0	4%	-14	-9%	7%
COc1ccc(C(=O)CC(=O)C(=O)Nc2cccc(F)c2)cc1	2%	19*	-9%	50*	1%	-9%
CCCCn1c(=O)n(-c2cc(OC)ccc2OC)c(=O)c2c3c(sc21)CN(C(C)=O)CC3	/	/	0%	/	/	0%
O=C(Cn1cc(S(=O)(=O)Cc2ccc(F)cc2)c2ccccc21)NCc1ccccc1	/	/	5%[15.4 µM]	/	/	2%
Cc1cc(C(=O)Nc2ccncc2)ccc1[N+](=O)[O-]	-1%	26*	0%	43	-2%	0%
O=C(c1ccccc1)c1ccc2cc(O)ccc2c1	-10%	35*	-14%	72*	7%	1%
Cc1ccc(CN2CCN(C(=O)C3CCCO3)CC2)cc1 (stereo not drawn)	0%	1	2%	-8	-4%	-14%
SMILES	Giardia FBPA inh	Cycloheximide cs	Tb PYK inh	Shiga toxin inh	LmPK inh	Sm TGR inh
Cc1nc(NC(=O)c2ccccc2O)sc1C	-20%	18*	-11%	41	-5%	5%
COC(=O)c1ccc2c(=O)n(CCCCCC(=O)NCCc3ccc(Cl)cc3)c(=O)[nH]c2c1	/	/	2%	/	/	-1%
CS(=O)(=O)Nc1cccc(C2=NN(S(C)(=O)=O)C(c3ccccc3)C2)c1 (stereo not drawn)	1%	9	-3%	27	12%[11.5 µM]	-12%
CC12CN3CCN(C1)CC(C)(C3)C2=NN	1%	21*	-1%	74*	4%	18%
CCN=c1scc(-c2ccco2)n1/N=C/c1ccc(OC)c(O)c1	-18%	54*	-3%	139*	0%	?
CC(=O)NC(CCC(N)=O)C(=O)O (stereo not drawn)	/	/	3%	/	/	/
C=CCn1c(-c2cccc3ccccc23)n[nH]c1=S	-2%	-3	/	-1	8.9µM*	0%
Cc1ccc(C(=O)CSc2nnnn2-c2ccccc2)o1	-5%	25	0%	49*	-3%	-27%
Cc1ccc(NC(=O)C(=O)C2C(=O)Nc3ccccc32)cc1 (stereo not drawn)	1%	11*	-4%	22	-7%	1%
O=[N+]([O-])c1cc(Cl)ccc1-c1nc(-c2ccncc2)no1	2%	19	1%	42*	0%	4%
Cc1cccc(NC(=O)Cn2c(=O)n(CCc3ccccc3)c(=O)c3sc4ccccc4c32)c1	/	/	-10%	/	/	5%
N#Cc1nc(-c2ccc(Cl)cc2)oc1NCC1CCCO1 (stereo not drawn)	-5%	21*	2%	108*	0%	5%
CC(=O)c1cccc(NC(=O)c2cc(-c3ccc(Cl)s3)nc3ccccc23)c1	/	/	0%	/	/	0%
COc1ccccc1N(C)S(=O)(=O)c1ccc(C(=O)N2CCCc3ccccc32)cc1	8%	6	0%	-1	0%	-8%
CCCC(=O)N1CCCC(c2nc(-c3cccs3)no2)C1 (stereo not drawn)	-1%	21*	-19%	86*	1%	3%
CS(=O)(=O)c1ccc2sc(NC(=O)c3cc4ccccc4o3)nc2c1	-1%	-2	7%	3	1%	12%
Cc1cc(-c2ccc(S(=O)(=O)Nc3cc(Cl)ccc3C)s2)on1	/	/	-6%[15.4 µM]	/	/	3%
Cc1ccc(NC(=O)N2CCN(c3nnc(C)c4c(C)n(-c5ccc(Cl)cc5)nc34)CC2)c(C)c1	/	/	0%	/	/	-3%
CCCCN(CCCC)CC(O)c1cc(Cl)cc2c1-c1ccc(Cl)cc1/C2=C/c1ccc(Cl)cc1 (stereo not drawn)	/	/	-15%	/	/	/
CC(=O)N1CCC(N(C(=O)Nc2ccc(C)c(C)c2)C2CCCC2)CC1	-1%	14*	2%	1	3%	-2%
CC1CCC(N2CC(=O)N(C3CCCCC3)C(c3ccc(Cl)cc3)C2=O)CC1 (stereo not drawn)	/	/	2%	/	/	0%
Cc1ccc2nc(Nc3ncc4c(n3)CCCC4=O)nc(C)c2c1	-6%	-3	/	6	-5%	-3%
O=C1c2cccc3cccc(c23)C(=O)N1CCO	/	/	-3%	/	/	/
CCCOC(=O)C1[C@H]2C(=O)N(Cc3ccco3)C[C@]23C=C[C@H]1O3 (stereo partly drawn)	-3%	-4	2%	18	-1%	25µM*
Cc1ccc(CCNC(=O)C2CCC(=O)N(Cc3ccccc3F)C2)o1 (stereo not drawn)	/	40*	-10%	102*	4%	45µM*
CCOC(=O)CN1C(=O)S/C(=C/c2ccc3c(c2)n(C)c(=O)n3C)C1=O	1%	40*	-3%	44*	0%	-3%
